Test results reported in PubChem BioAssay AID1159580 (chemical genetic matrix, 2015).
Among all 5,500 compounds or so, about 2,000 (36%) were called active. About 18% were inconclusive and are not listed. Cut-off read from the data, not from the text of the source: active = normalized growth mostly below about 0.91 (no sharp cut-off); inconclusive = no clear call, values can overlap the other calls; inactive = mostly above about 0.92. The list shows a part of the results.

Assay: chemical genetic growth profiling, strain panel (AID 1159580);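 note: tested at 20 µM; growth read once vehicle control cultures reached saturation at 30 °C; 1 = growth at the plate median or of vehicle wells; lower values mean less growth of the strain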
Conditions: growth OD

Measured: normalized growth

CCc1cc(C(N)=S)ccn1
inactive: S. cerevisiae deletion strains, locus YJR066W, strain TOR1, stronger effect = lower value 1 | S. cerevisiae deletion strains, locus YKL009W, strain mrt4, stronger effect = lower value 0.966 | S. cerevisiae deletion strains, locus YKL068W, stronger effect = lower value 0.975 | S. cerevisiae deletion strains, locus YKL085W, strain MDH1 (second series), stronger effect = lower value 0.964 | S. cerevisiae deletion strains, locus YKL085W, strain MDH1, stronger effect = lower value 0.964 | S. cerevisiae deletion strains, locus YKL160W, strain elf1, stronger effect = lower value 1.05 | S. cerevisiae deletion strains, locus YKL190W, strain CNB1, stronger effect = lower value 0.991 | S. cerevisiae deletion strains, locus YKR001C, strain vps1, stronger effect = lower value 0.955 | S. cerevisiae deletion strains, locus YKR026C, strain gcn3, stronger effect = lower value 1 | S. cerevisiae deletion strains, locus YKR091W, strain srl3, stronger effect = lower value 1.01 | S. cerevisiae deletion strains, locus YLL001W, strain dnm1, stronger effect = lower value 1.04 | S. cerevisiae deletion strains, locus YLL026W, stronger effect = lower value 1 | S. cerevisiae deletion strains, locus YLL041C, strain sdh2, stronger effect = lower value 1 | S. cerevisiae deletion strains, locus YLR027C, strain aat2, stronger effect = lower value 0.987 | S. cerevisiae deletion strains, locus YLR039C, strain RIC1, stronger effect = lower value 0.939 | S. cerevisiae deletion strains, locus YLR058C, strain SHM2, stronger effect = lower value 0.978 | S. cerevisiae deletion strains, locus YLR102C, strain apc9, stronger effect = lower value 0.994 | S. cerevisiae deletion strains, locus YLR113W, strain HOG1, stronger effect = lower value 1.04 | S. cerevisiae deletion strains, locus YLR221C, strain rsa3, stronger effect = lower value 1.02 | S. cerevisiae deletion strains, locus YLR258W, strain gsy2, stronger effect = lower value 1 | S. cerevisiae deletion strains, locus YLR262C, strain YPT6 (second series), stronger effect = lower value 1.04 | S. cerevisiae deletion strains, locus YLR262C, strain YPT6, stronger effect = lower value 0.937 | S. cerevisiae deletion strains, locus YLR268W, strain sec22, stronger effect = lower value 0.977 | S. cerevisiae deletion strains, locus YLR320W, strain mms22, stronger effect = lower value 1.04 | S. cerevisiae deletion strains, locus YLR330W, strain CHS5, stronger effect = lower value 0.984 | S. cerevisiae deletion strains, locus YLR342W, strain FKS1 (second series), stronger effect = lower value 1.03 | S. cerevisiae deletion strains, locus YLR342W, strain FKS1, stronger effect = lower value 1.01 | S. cerevisiae deletion strains, locus YLR357W, strain rsc2, stronger effect = lower value 0.99 | S. cerevisiae deletion strains, locus YLR370C, strain arc18, stronger effect = lower value 1 | S. cerevisiae deletion strains, locus YLR371W, strain rom2, stronger effect = lower value 0.991 | S. cerevisiae deletion strains, locus YLR384C, strain iki3, stronger effect = lower value 1 | S. cerevisiae deletion strains, locus YLR418C, strain cdc73, stronger effect = lower value 0.999 | S. cerevisiae deletion strains, locus YML016C, strain PPZ1, stronger effect = lower value 0.99 | S. cerevisiae deletion strains, locus YML032C, strain rad52, stronger effect = lower value 0.973 | S. cerevisiae deletion strains, locus YML120C, strain ndi1, stronger effect = lower value 1.02 | S. cerevisiae deletion strains, locus YML124C, strain tub3, stronger effect = lower value 0.987 | S. cerevisiae deletion strains, locus YMR058W, strain fet3, stronger effect = lower value 1.01 | S. cerevisiae deletion strains, locus YMR078C, strain ctf18, stronger effect = lower value 0.978 | S. cerevisiae deletion strains, locus YMR125W, strain sto1, stronger effect = lower value 1 | S. cerevisiae deletion strains, locus YMR129W, stronger effect = lower value 0.996 | S. cerevisiae deletion strains, locus YMR205C, strain PFK2, stronger effect = lower value 1.07 | S. cerevisiae deletion strains, locus YMR223W, strain ubp8, stronger effect = lower value 1.03 | S. cerevisiae deletion strains, locus YMR231W, strain pep5, stronger effect = lower value 1 | S. cerevisiae deletion strains, locus YMR263W, strain SAP30, stronger effect = lower value 0.982 | S. cerevisiae deletion strains, locus YMR307W, strain GAS1, stronger effect = lower value 1.06 | S. cerevisiae deletion strains, locus YNL067W, strain RPL9B, stronger effect = lower value 0.954 | S. cerevisiae deletion strains, locus YNL071W, strain lat1, stronger effect = lower value 1.01 | S. cerevisiae deletion strains, locus YNL128W, strain TEP1, stronger effect = lower value 0.985 | S. cerevisiae deletion strains, locus YNL183C, strain NPR1, stronger effect = lower value 0.999 | S. cerevisiae deletion strains, locus YNL209W, strain ssb2, stronger effect = lower value 1.01 | S. cerevisiae deletion strains, locus YNL233W, strain BNI4, stronger effect = lower value 0.963 | S. cerevisiae deletion strains, locus YNL248C, strain rpa49, stronger effect = lower value 1 | S. cerevisiae deletion strains, locus YNL250W, strain rad50, stronger effect = lower value 0.964 | S. cerevisiae deletion strains, locus YNL271C, strain bni1, stronger effect = lower value 0.971 | S. cerevisiae deletion strains, locus YNL298W, strain CLA4, stronger effect = lower value 0.978 | S. cerevisiae deletion strains, locus YNL307C, strain MCK1, stronger effect = lower value 0.985 | S. cerevisiae deletion strains, locus YNL322C, strain KRE1 (second series), stronger effect = lower value 1.03 | S. cerevisiae deletion strains, locus YNR049C, strain mso1, stronger effect = lower value 1 | S. cerevisiae deletion strains, locus YNR052C, strain pop2, stronger effect = lower value 0.993 | S. cerevisiae deletion strains, locus YOL006C, strain TOP1, stronger effect = lower value 0.995 | S. cerevisiae deletion strains, locus YOL012C, strain htz1 1.05 | S. cerevisiae deletion strains, locus YOL147C, strain pex11, stronger effect = lower value 0.988 | S. cerevisiae deletion strains, locus YOR001W, strain rrp6, stronger effect = lower value 0.965 | S. cerevisiae deletion strains, locus YOR061W, strain CKA2, stronger effect = lower value 0.96 | S. cerevisiae deletion strains, locus YOR069W, strain VPS5, stronger effect = lower value 0.998 | S. cerevisiae deletion strains, locus YOR070C, strain gyp1, stronger effect = lower value 1.01 | S. cerevisiae deletion strains, locus YOR080W, strain dia2, stronger effect = lower value 0.998 | S. cerevisiae deletion strains, locus YOR083W, strain WHI5, stronger effect = lower value 1.05 | S. cerevisiae deletion strains, locus YOR106W, strain vam3, stronger effect = lower value 1.06 | S. cerevisiae deletion strains, locus YOR136W, strain idh2, stronger effect = lower value 0.984 | S. cerevisiae deletion strains, locus YOR144C, strain elg1, stronger effect = lower value 0.985 | S. cerevisiae deletion strains, locus YOR184W, strain ser1, stronger effect = lower value 1.01 | S. cerevisiae deletion strains, locus YOR231W, strain MKK1, stronger effect = lower value 1.07 | S. cerevisiae deletion strains, locus YOR265W, strain rbl2, stronger effect = lower value 1.03 | S. cerevisiae deletion strains, locus YOR270C, strain vph1, stronger effect = lower value 1.03 | S. cerevisiae deletion strains, locus YOR290C, strain snf2, stronger effect = lower value 1.01 | S. cerevisiae deletion strains, locus YOR316C, strain cot1, stronger effect = lower value 0.981 | S. cerevisiae deletion strains, locus YPL051W, strain arl3, stronger effect = lower value 0.998 | S. cerevisiae deletion strains, locus YPL078C, strain atp4, stronger effect = lower value 1.01 | S. cerevisiae deletion strains, locus YPL106C, strain sse1, stronger effect = lower value 1.02 | S. cerevisiae deletion strains, locus YPL240C, strain hsp82, stronger effect = lower value 0.982 | S. cerevisiae deletion strains, locus YPL256C, strain CLN2, stronger effect = lower value 1.15 | S. cerevisiae deletion strains, locus YPR119W, strain clb2, stronger effect = lower value 0.986 | S. cerevisiae deletion strains, locus YPR141C, strain kar3, stronger effect = lower value 0.974 | S. cerevisiae deletion strains, locus YPR163C, strain tif3, stronger effect = lower value 0.986 | S. cerevisiae deletion strains, locus YPR167C, strain met16, stronger effect = lower value 0.989 | S. cerevisiae deletion strains, strain wtn01, stronger effect = lower value 0.995 | S. cerevisiae strains, strain wild type, stronger effect = lower value 0.986
